Experimental findings from PubChem BioAssay AID463173 (ICCB-Longwood Screening Facility, Harvard Medical School, 2010) are described below.

Each structure is given as a SMILES string. The whole screen tested about 52,000 compounds, of which about 4,300 (8.3%) were called active. Cut-off read from the data, not from the text of the source: active = survival mostly below about 52% (no sharp cut-off); inactive = mostly above about 56%. What follows is part of a selection rich in actives, with near analogues and random picks from the rest.

In the test the test system is DeltatarO mutant. Nature of the test: S. aureus survival, RN4220 and DeltatarO strains – OD600, teichoic acid synthesis inhibitors, primary screen (AID 463173). Conditions: S. aureus RN4220 wild type/DeltatarO growth, OD600, 18 h, stronger effect = lower value, screened at 18.75 µg/mL (by protocol).
As for `Cc1ccc(Cn2c(C(=O)O)c(CNCCc3cccs3)c3ccc(C)cc32)cc1`, the survival was 82% (inactive).
Next, `CCOc1ccc2oc(=O)cc(CN3CCN(C(=O)c4cccc(Cl)c4)CC3)c2c1`: 66% (inactive); `Clc1ccccc1CNc1ncnc2c1nc1n2CCCC1`: 97% (inactive).
Next, `CC(C)(C)NC(=O)CN1CCC(n2nnc3cc(F)ccc32)CC1`: 93% (inactive); `Cc1nc(-c2cccnc2)sc1CCNS(=O)(=O)c1ccc(F)cc1`: 75% (inactive); `CCC(CC)C(=O)Nc1cccc(-c2nc3ccccc3s2)c1`: 53% (inactive).
In the case of `CCc1cccc(NC(=O)Cn2c(=O)n(CCCCCC(=O)NCc3ccc(F)cc3)c(=O)c3sccc32)c1`, the survival is 63% (inactive).
Consider `Cc1ccc(C)c(N2CCN(CCCNC(=O)c3cnn(-c4ccccc4)c3C3CCN(C(=O)OC(C)(C)C)CC3)CC2)c1`, for which the survival is 104% (inactive).
Next, `CCOc1ccc(-n2c(SCC(=O)Nc3cc(C)ccc3C)nc3c([nH]c4ccccc43)c2=O)cc1`: 75% (inactive); `Cc1ccc(C2=Nc3ccccc3N(CC(=O)NCc3ccc(F)cc3)C(=O)C2)cc1C`: 90% (inactive); `Cc1cccn2c(=O)c(/C=C(\C#N)c3nc4ccccc4n3C)c(Oc3ccc(Br)cc3)nc12`: 69% (inactive).
Next, `CC(C)CCSc1nc2c(c(=O)n(C)c(=O)n2C)n1Cc1ccccc1Cl`: 34% (active).
Next, `Cc1ccc(NC(=O)CCC(=O)N2Cc3ccccc3Oc3ncccc32)cc1Cl`: 83% (inactive).
For `CCOCCn1ccc2c(OCC(=O)Nc3ccc(C(N)=O)cc3)cccc2c1=O`, the survival is 37% (active).
As for `COc1cccc(C(=O)N2c3nc(-c4ccco4)nn3C3(CCCCC3)[C@@H]3CCCC[C@@H]32)c1`, the survival was 95% (inactive).
For `CCc1cccc(C)c1Nc1c(-c2cccc(O)c2)nc2nc(C)cc(C)n12` the value was 66% (inactive); for `Cc1cc2oc(C(=O)Nc3ccc(S(=O)(=O)N4CCC(C)CC4)cc3)cc(=O)c2cc1C`, 72% (inactive); for `O=C1c2[nH]nc(-c3ccccc3O)c2C(c2cccc(OCc3ccccc3)c2)N1CCO` (stereo unspecified), 67% (inactive).
For `O=C(c1ccccc1Cl)N(Cc1ccco1)Cc1cc2cc3c(cc2nc1Cl)OCO3` the value was 103% (inactive); for `COc1ccc(-c2nc(C)c(CCNC(=O)c3ccc(C(F)(F)F)cc3)s2)cc1OC`, -2% (active).
Take `Cc1cccc(NC(=O)C(NS(=O)(=O)c2cccc3nsnc23)c2ccccc2)c1C` (stereo unspecified): the survival was 95% (inactive).
Next, `O=C(NC1CCCC1)C(c1ccccc1)N(Cc1ccccc1F)C(=O)c1ccco1` (stereo unspecified): 102% (inactive); `COc1cccc(/C=C2/SC(=O)N(C)C2=O)c1O`: 83% (inactive).
For `CCn1c2c(c(=O)n3ncc(C(=O)Nc4ccc(F)c(Cl)c4)c13)CN(Cc1ccc(OC)cc1)CC2` the value was 17% (active).
Next, `O=C(c1cccn1-c1nnc(N2CCCC2)s1)N1CCN(c2ccc(Cl)cc2)CC1`: 63% (inactive); `COc1ccccc1-c1nc2c(c(SCc3cc(C)ccc3C)n1)Cc1c(CO)cnc(C)c1O2`: 41% (active).
Turning to `COC(=O)c1scc(-c2ccc(C)cc2)c1S(=O)(=O)N1CCN(c2ccccc2F)CC1`, the survival was 118% (inactive).
Take `c1ccc(Cn2nnnc2C(c2cccs2)N(Cc2cccnc2)Cc2ccco2)cc1` (stereo unspecified): the survival was 64% (inactive).
For the compound `Cc1ccc2cccc(NC(=O)COc3ccccc3Cl)c2n1`, the survival was 179% (inactive).
Next, `Clc1ccc(CN2CCc3nc(Nc4ccc5c(c4)OCCO5)ncc3C2)cc1`: 94% (inactive); `COCCn1c(SCC(=O)c2ccc(F)cc2)nc2cc(C(=O)NC3CCCC3)ccc2c1=O`: 94% (inactive).
For `COc1nc(-c2ccc(C)cc2)ccc1-c1noc(-c2ccccc2Br)n1` the value was 19% (active); for `O=C(CSc1ccccc1)Nc1c[nH]c(=O)[nH]c1=O`, 78% (inactive).
On to `CCN1c2cc(C)ccc2-n2cccc2C12CCN(C(=O)Nc1cc(OC)c(OC)c(OC)c1)CC2`, for which the survival was 93% (inactive).
Regarding `CN(Cc1ccco1)S(=O)(=O)c1nnc(NC(=O)c2ccccc2)s1`, the survival is 23% (active).
Next, `COc1c(C)cccc1C(=O)Nc1ccc(Cl)c(-c2nc3cc(C)ccc3o2)c1`: 6% (active); `CCN1CCN(c2ccc(NC(=O)COc3ccccc3)cc2)CC1`: 106% (inactive); `COC(=O)c1ccccc1N(C)S(=O)(=O)c1cc2c3c(c1)CC(=O)N3CCC2`: 78% (inactive).
Next, `CCCCCOc1ccc(Cn2c(=O)oc3ccc(C)cc32)cc1OC`: 4% (active); `COc1ccc(-c2nnn(CC(=O)Nc3sc4c(c3C#N)CCCC4)n2)cc1`: 98% (inactive); `COCCn1c(C)cc(O)c(C(c2ccc(OC)cc2)N2CCCCC2)c1=O` (stereo unspecified): 83% (inactive).
As for `OC(CC#CCN1CCOCC1)(c1ccccc1)c1ccccc1`, the survival is 83% (inactive).
For `O=C(NC1CCCCC1)c1ccc(S(=O)(=O)N2CCCC2)cc1`, the survival was 79% (inactive).
Turning to `CCOCCCNC(=O)c1ccc(-c2nc(CS(=O)(=O)c3ccccc3)c(C)o2)cc1`, the survival was 66% (inactive).
For `COc1c(C)cccc1C(=O)Nc1ccc(-c2nc3ccccc3s2)c(Cl)c1` the value was 68% (inactive); for `CCNC(=O)c1ccc(-n2c(-c3ccccc3)cc3c2CCCCC3)cc1`, 43% (active).
Next, `CCOc1ccc(OCC)c(Nc2nc3ccc(Cl)cc3n3cnnc23)c1`: 65% (inactive); `CCCCNC(=O)CSc1c2c(nc3ccc(Cl)cc13)CCCC2`: 38% (active).
On to `CC(NC(=O)C1CCN(C(=O)c2ccc(-n3ccc4ccccc43)s2)CC1)c1ccccc1` (stereo unspecified), for which the survival is 79% (inactive).
Next, `CCCCS(=O)(=O)c1oc(-c2ccc(F)cc2)nc1S(=O)(=O)c1ccc(C)cc1`: 30% (active).
As for `COc1cc(/C=C(\C#N)C(=O)NCC2CCCO2)ccc1O` (stereo unspecified), the survival was 83% (inactive).
For `COc1cccc(CNC(=O)Cn2nc(N3CCN(c4ccccc4OC)CC3)ccc2=O)c1` the value was 86% (inactive).
Next, `COc1cc(NS(=O)(=O)c2ccc(-c3cc(C)no3)cc2)cc(OC)c1`: 99% (inactive); `CC(C)OC(=O)CSc1nnc(-c2ccc(O)cc2)o1`: 72% (inactive).
For `Cc1cccc(N2CCN(C(c3ccccc3)c3nnc(-c4ccccc4F)o3)CC2)c1C` (stereo unspecified) the value was 58% (inactive); for `O=S(=O)(c1ccccc1)c1nc(-c2ccccc2F)oc1N1CCOCC1`, 71% (inactive); for `COc1cc(OC)cc(C(=O)Nc2ccc3nc(N4CCC(C)CC4)cc(C)c3c2)c1`, 51% (inactive).
As for `COc1ccc(CC(=O)NCc2nc3cccnc3n2Cc2ccccc2)cc1`, the survival is 80% (inactive).
As for `CCCCCOC(=O)CSc1ncnc2c1sc1nc(N3CCOCC3)c3c(c12)CCCC3`, the survival was 71% (inactive).
For `COc1cccc(S(=O)(=O)N2CCN(Cc3ccc4c(c3)OCO4)CC2)c1` the value was 75% (inactive).
Next, `CC(Oc1ccccc1)C(=O)Nc1ccc(OCc2cc(=O)n3ccsc3n2)cc1` (stereo unspecified): 76% (inactive).
For the compound `Cc1ccc(-n2nc(C)c3c(C(=O)NCCc4ccccc4)cc(C)nc32)cc1`, the survival was 70% (inactive).
Regarding `Cc1ccccc1NC(=O)Cn1c(=O)n(CCCCCC(=O)NCc2ccc3c(c2)OCO3)c(=O)c2sccc21`, the survival was 84% (inactive).
With `Cc1cccc(N2CCN(CC(=O)NCc3cccs3)CC2)c1C`, the survival was 101% (inactive).
As for `COc1ccc(C2=NN(C(=O)CCC(=O)O)C(c3ccccc3F)C2)cc1OC` (stereo unspecified), the survival was 89% (inactive).
For `COc1cccc(-c2nc(-c3ccc(-c4ccccc4)nc3OC)no2)c1` the value was 10% (active); for `Cc1cc(C)c2c(-n3cccc3)c(C(=O)NCCc3ccccc3)sc2n1`, 90% (inactive).
Next, `O=C(CCS(=O)(=O)c1nc(-c2cccs2)cc(C(F)(F)F)n1)Nc1ccc(Br)cc1`: 61% (inactive); `CCOc1ccc(NC(=O)Cn2c(=O)n(Cc3ccco3)c(=O)c3ccc(C(=O)NC4CCCC4)cc32)cc1`: 97% (inactive); `CCOc1ccc(-n2c(SCC(=O)N3CCCCCC3)nc3c([nH]c4ccccc43)c2=O)cc1`: 106% (inactive).
Next, `COc1ccc(CC(=O)NCCc2csc(-c3cccc(C)c3)n2)cc1`: 68% (inactive); `CCN(Cc1ccccc1)C(=O)Cn1c(=O)cc(C)c2c(C)nn(-c3cccc(F)c3)c21`: 72% (inactive); `Nc1nn(-c2ccccc2)nc1NC=O`: 95% (inactive).
Regarding `CCOCCc1nn2c(=O)cc(COC(=O)C(CC)c3ccccc3)nc2s1` (stereo unspecified), the survival is 55% (inactive).
For `Cc1ccc2cccc(NC(=O)c3ccc(-c4cccc(Cl)c4)o3)c2n1` the value was 49% (active); for `CC1=C(C(=O)Nc2ccccc2)C(c2ccc(C)o2)NC(=S)N1` (stereo unspecified), 61% (active); for `Cc1ccc(C)c(Nc2nnc(-c3ccc(C)c(S(=O)(=O)N4CCN(C)CC4)c3)c3ccccc23)c1`, 84% (inactive).
For `Cn1c(=O)c2c(-c3ccc(Cl)cc3)n(Cc3ccc(Cl)cc3)cc2n(C)c1=O` the value was 56% (inactive); for `COc1ccc(N(CC(=O)N2CCc3ccccc3C2)S(=O)(=O)c2ccccc2)cc1`, 58% (inactive); for `CCOC(=O)c1ccccc1NC(=O)CCc1nc(-c2ccc(C)cc2)no1`, 58% (inactive).
With `COc1ccc(-n2c(-c3ccco3)nc3c(cnn3-c3ccc(C)cc3)c2=O)cc1`, the survival was 73% (inactive).
For `CC(=O)N1CCc2cc(S(=O)(=O)C(C)CC(=O)Nc3ccc(Br)c(C)c3)ccc21` (stereo unspecified) the value was -5% (active); for `CCC1CCCCN1C(=O)CSc1nc2c([nH]c3ccccc32)c(=O)n1-c1ccc(OC)cc1` (stereo unspecified), 25% (active); for `Cc1cc(NS(=O)(=O)c2ccc(NC(=O)COc3c(C)cc(Br)cc3C)cc2)no1`, 110% (inactive).
As to `COc1ccc(OC)c(NC(=O)c2nc(S(=O)(=O)Cc3ccc(F)cc3)ncc2Cl)c1`, the survival is -5% (active).
For `Cc1ccc2ncc(C(=O)c3ccc(C)c(C)c3)c(S(=O)(=O)c3ccccc3)c2c1` the value was 70% (inactive).
